# PubChem BioAssay AID2165 (The Scripps Research Institute Molecular Screening Center, 2009)
# Values without a mark were called inactive. Calls of active or inactive are those of the source. Rule as the data show it: active = IC50 below about 9 µM; inactive = the rest.
# Tested on: Ba/F3 Cytotoxicity
# Assay: JAK2V617F kinase, IRF1 reporter and Ba/F3 cytotoxicity panel, late-stage follow-up, HEL and Ba/F3 cells (AID 2165)
row,SMILES,IC50
1,Cc1[nH]c(=O)c(C(=O)C=Cc2cccc(Br)c2)c2c1CCCC2,0.67 µM (active)
2,COc1ccccc1OCC(=O)Nc1cc(C)ccc1O,0.018 µM (active)
3,Cc1ccc(O)c(NC(=O)COc2cccc(C)c2C)c1,> 40 µM
4,N#CC(=Cc1ccc(O)c(O)c1)C(=S)NCc1ccccc1,1.09 µM (active)
5,Cc1ccc(O)c(NC(=O)COc2cc(C)c(Cl)c(C)c2)c1,6.17 µM (active)
6,Cc1[nH]c(=O)c(C(=O)C=Cc2ccccc2Cl)c2c1CCCC2,0.16 µM (active)
7,CCS(=O)(=O)c1ccc(O)c(NC(=O)COc2cccc(C)c2)c1,> 40 µM
8,C/C(=C\c1ccccc1F)C(=O)c1c(C)cc(C)[nH]c1=O,> 40 µM
9,COc1cc2ncnc(NC(C)C)c2cc1OC,> 40 µM
10,COc1ccc(C)cc1NC(=O)Nc1ccc(Br)cn1,> 40 µM
11,COCCOc1cc2nc[nH]c(=O)c2cc1OCCOC,> 40 µM
12,CCC(C)c1ccc(OCC(=O)Nc2cc(C)ccc2O)cc1 (stereo not drawn),6.47 µM (active)
13,Cc1[nH]c(=O)c(C(=O)/C=C/c2ccccc2F)c2c1CCCC2,0.43 µM (active)
14,Cc1nnc(NC(=O)COc2ccccc2)s1,> 40 µM
15,Cc1[nH]c(=O)c(C(=O)/C=C/c2ccccc2)c2c1CCCC2,0.89 µM (active)
16,COc1ccc(C=CC(=O)c2c3c(c(C)[nH]c2=O)CCCC3)cc1,4.38 µM (active)
17,Cc1ccc(O)c(NC(=O)COc2ccc(F)cc2)c1,0.0825 µM (active)
18,COc1cc2ncnc(Nc3cccc(Cl)c3)c2cc1OC,> 40 µM
19,COc1cc2ncnc(N[C@H](C)c3ccccc3)c2cc1OC,3.19 µM (active)

row,SMILES,IC50
1,Cc1cccc(OCC(=O)Nc2ccccc2F)c1,> 40 µM
2,Cc1[nH]c(=O)c(C(=O)C=Cc2ccc(Cl)cc2Cl)c2c1CCCC2,1.45 µM (active)
3,Clc1cccc(Nc2ncnc3ccccc23)c1,> 40 µM
4,COc1cc2ncnc(Nc3cccc(Br)c3)c2cc1OC,> 40 µM
5,COc1cc2ncc(-c3ccccc3)nc2cc1OC,> 40 µM
6,Cc1ccc(C=CC(=O)c2c3c(c(C)[nH]c2=O)CCCC3)cc1,3.34 µM (active)
7,CCC(C)Nc1ncnc2cc(OC)c(OC)cc12 (stereo not drawn),> 40 µM
8,N#C/C(=C\c1ccc(O)c(O)c1)C(=O)NCCc1ccccc1,0.3 µM (active)
9,c1ccc(Nc2ncnc3ccccc23)cc1,> 40 µM
10,Cc1cc2ncc(-c3ccc(O)c(O)c3)nc2cc1C,0.36 µM (active)
11,COc1cccc(Nc2ncnc3cc(OC)c(OC)cc23)c1,> 40 µM
12,COc1ccc(Cl)cc1NC(=O)NC(C)c1ccncc1 (stereo not drawn),> 40 µM
13,Cc1ccc(O)c(NC(=O)COc2ccccc2C)c1,3.84 µM (active)
14,Cc1ccc(O)c(NC(=O)COc2ccc(Br)cc2)c1,2.43 µM (active)
15,COc1cc(/C=C(\C#N)C(N)=O)cc(CSc2nc3ccccc3s2)c1O,7.61 µM (active)
16,COCCOc1cc2ncnc(Nc3cccc(C#Cc4ccc(O)cc4)c3)c2cc1OCCOC,3.68 µM (active)
17,COc1cc2ncnc(NC3CCCCC3)c2cc1OC,> 40 µM
18,Cc1ccc(O)c(NC(=O)COc2ccc(C)c(C)c2)c1,5.02 µM (active)
19,Cc1[nH]c(=O)c(C(=O)C=Cc2ccc(C(C)C)cc2)c2c1CCCC2,2.74 µM (active)
